Conditions in all cases: mRNA level, 48 h; actives raise or lower the signal
Read-out in assay [1]: Tumor necrosis factor receptor superfamily member 6 (Homo sapiens) (UniProt P25445)
Nature of the assay: LTEA_HepaRG_FAS: Life Technologies and Expression Analysis (LTEA) Assay for Fas cell surface death receptor (FAS) using HepaRG (AID 2283447). The essentials: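 Differentiated HepaRG cells in serum-free induction medium were exposed 48 h to 8 half-log concentrations up to 100 uM in 0.5% DMSO, in duplicate. FAS mRNA was measured by qRT-PCR normalised to ACTB, GAPDH and POLR2A; bidirectional fit versus DMSO.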

Read-out in assay [2]: Fatty acid synthase (Homo sapiens) (UniProt P49327)
The experiment in a line: LTEA_HepaRG_FASN: Life Technologies and Expression Analysis (LTEA) Assay for Fatty Acid Synthase (FASN) using HepaRG (AID 2283448). The essentials: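 In human HepaRG cultures, 48 h chemical exposure (up to 100 uM, 0.5% DMSO) preceded TaqMan qRT-PCR of FASN.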

Read-out in assay [3]: Cyclin D2 (CCND2), CCND2 (gene 894)
The experiment in a line: LTEA_HepaRG_CCND2: Life Technologies and Expression Analysis (LTEA) Assay for Cyclin D2 (CCND2) using HepaRG (AID 2283449).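 Also: CCND2 transcript measured by TaqMan qRT-PCR and normalised to three housekeeping genes.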 The essentials: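 HepaRG, 48 h dosing, 8-pt half-log curve from 100 uM, 0.5% DMSO; duplicate wells. Readout: CCND2 transcript by microfluidic qRT-PCR, housekeeping-normalised; bidirectional fit vs DMSO baseline.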

Read-out in assay [4]: Cyclin Dependent Kinase Inhibitor 1A (CDKN1A), CDKN1A (gene 1026)
The experiment in a line: LTEA_HepaRG_CDKN1A: Life Technologies and Expression Analysis (LTEA) Assay for Cyclin Dependent Kinase Inhibitor 1A (CDKN1A) using HepaRG (AID 2283450). The essentials: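 Cryopreserved HepaRG cells were plated and cultured 48 h, then switched to serum-free induction medium. Chemicals (eight half-log concentrations, top 100 uM, 0.5% DMSO) were applied for 48 h. Lysates underwent qRT-PCR for CDKN1A with housekeeping normalization.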

Read-out in assay [5]: Cyclin D1 (CCND1), CCND1 (gene 595)
Nature of the assay: LTEA_HepaRG_CCND1: Life Technologies and Expression Analysis (LTEA) Assay for Cyclin D1 (CCND1) using HepaRG (AID 2283451). The method, boiled down:
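Human liver HepaRG line; 48 h dosing, 8 conc. ≤100 uM, 0.5% DMSO; TaqMan qRT-PCR mRNA, 3 housekeeping genes; bidirectional curve fit vs DMSO.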

Read-out in assay [6]: catalase (CAT), CAT (gene 847)
Nature of the assay: LTEA_HepaRG_CAT: Life Technologies and Expression Analysis (LTEA) Assay for catalase (CAT) using HepaRG (AID 2283452). The essentials:
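HepaRG cells in serum-free induction medium, 0.5% DMSO vehicle, exposed 48 h in duplicate over 8 half-log concentrations from 100 uM. CAT mRNA measured by qRT-PCR, normalized to ACTB, GAPDH, POLR2A; bidirectional fit versus DMSO.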

Read-out in assay [7]: flavin-containing dimethylaniline monooxygenases 3 (FMO3), FMO3 (gene 2328)
Nature of the assay: LTEA_HepaRG_FMO3: Life Technologies and Expression Analysis (LTEA) Assay for flavin-containing dimethylaniline monooxygenases 3 (FMO3) using HepaRG (AID 2283453). The method, boiled down: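 Eight-point concentration-response in serum-free HepaRG cultures (top 100 uM, 0.5% DMSO, 48 h). Read-out: FMO3 mRNA level normalized to three endogenous control genes, fitted bidirectionally versus vehicle.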

Read-out in assay [8]: Cytochrome P450 (CYP1A1), CYP1A1 (gene 1543)
The experiment in a line: LTEA_HepaRG_CYP1A1: Life Technologies and Expression Analysis (LTEA) Assay for Cytochrome P450 (CYP1A1) using HepaRG (AID 2283454). The essentials:
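Induction of CYP1A1 mRNA in a human hepatic cell line was measured 48 h after dosing, with 1 mM phenobarbital as induction positive control and 0.5% DMSO vehicle as baseline for bidirectional curve fitting.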

Read-out in assay [9]: CFLAR gene, CFLAR (gene 8837)
The experiment in a line: LTEA_HepaRG_CFLAR: Life Technologies and Expression Analysis (LTEA) Assay for CFLAR gene using HepaRG (AID 2283455). The essentials: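 qRT-PCR read-out (Fluidigm/TaqMan) of CFLAR mRNA, normalized to three housekeeping genes, in differentiated human HepaRG cells after 48 h chemical exposure; 8-point half-log series from 100 uM in 0.5% DMSO; bidirectional curve fitting versus DMSO.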

Read-out in assay [10]: Forkhead box O1 (FOXO1), FOXO1 (gene 2308)
Nature of the assay: LTEA_HepaRG_FOXO1: Life Technologies and Expression Analysis (LTEA) Assay for Forkhead box O1 (FOXO1) using HepaRG (AID 2283456). The method, boiled down: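 HepaRG, 48 h exposure, 8-pt half-log series from 100 uM in 0.5% DMSO, duplicates; Fluidigm qRT-PCR mRNA, housekeeping-normalised; bidirectional fit vs DMSO baseline.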

Read-out in assay [11]: growth arrest and DNA damage 45 (GADD45A), GADD45A (gene 1647)
Nature of the assay: LTEA_HepaRG_GADD45A: Life Technologies and Expression Analysis (LTEA) Assay for growth arrest and DNA damage 45 (GADD45A) using HepaRG (AID 2283458). The essentials: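 Eight-point concentration-response in HepaRG cells: 48 h chemical exposure, 0.5% DMSO vehicle, top dose 100 uM. Normalized qRT-PCR mRNA readout with bidirectional fitting relative to DMSO.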

Read-out in assay [12]: Forkhead box O3 (FOXO3), FOXO3 (gene 2309)
Nature of the assay: LTEA_HepaRG_FOXO3: Life Technologies and Expression Analysis (LTEA) Assay for Forkhead box O3 (FOXO3) using HepaRG (AID 2283459). The essentials:
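qRT-PCR readout of FOXO3 transcript, normalized to three housekeeping genes (ACTB, GAPDH, POLR2A); gain or loss fitted against 0.5% DMSO vehicle. HepaRG cells, 48 h chemical exposure, 8-point half-log series, top 100 uM.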

Read-out in assay [13]: ABC Transporter (ABCB1), ABCB1 (gene 5243)
Nature of the assay: LTEA_HepaRG_ABCB1: Life Technologies and Expression Analysis (LTEA) Assay for ABC Transporter (ABCB1) using HepaRG (AID 2283460). The essentials: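 HepaRG, 48 h exposure, 8-pt half-log series from 100 uM, 0.5% DMSO vehicle, duplicates. Readout: ABCB1 transcript by Fluidigm TaqMan qRT-PCR, housekeeping-normalized; bidirectional curve fit vs DMSO baseline.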

Read-out in assay [14]: growth arrest and DNA damage 45 (GADD45B), GADD45B (gene 4616)
The experiment in a line: LTEA_HepaRG_GADD45B: Life Technologies and Expression Analysis (LTEA) Assay for growth arrest and DNA damage 45 (GADD45B) using HepaRG (AID 2283461). The method, boiled down:
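Values are bidirectional concentration-response fits against 0.5% DMSO controls. Underlying data: qRT-PCR mRNA levels in human HepaRG liver cells treated 48 h in serum-free induction medium, eight concentrations topping at 100 uM.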

Read-out in assay [15]: ABC Transporter (ABCC3), ABCC3 (gene 8714)
The experiment in a line: LTEA_HepaRG_ABCC3: Life Technologies and Expression Analysis (LTEA) Assay for ABC Transporter (ABCC3) using HepaRG (AID 2283462). The method, boiled down: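 Differentiated HepaRG liver cells receive test chemicals at eight concentrations (max 100 uM) for 48 h. Expression of ABCC3 is quantified by qRT-PCR against ACTB, GAPDH and POLR2A, and activity is fitted in both directions against the DMSO control.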

Activity calls are given as the source filed them. The calls were made as follows: active = hit-call score of the fitted dose curve at least 0.9, where 1 is the maximum; inactive = score below 0.9.

Sequence of Fatty acid synthase (Homo sapiens) (P49327 whole entry, looked up): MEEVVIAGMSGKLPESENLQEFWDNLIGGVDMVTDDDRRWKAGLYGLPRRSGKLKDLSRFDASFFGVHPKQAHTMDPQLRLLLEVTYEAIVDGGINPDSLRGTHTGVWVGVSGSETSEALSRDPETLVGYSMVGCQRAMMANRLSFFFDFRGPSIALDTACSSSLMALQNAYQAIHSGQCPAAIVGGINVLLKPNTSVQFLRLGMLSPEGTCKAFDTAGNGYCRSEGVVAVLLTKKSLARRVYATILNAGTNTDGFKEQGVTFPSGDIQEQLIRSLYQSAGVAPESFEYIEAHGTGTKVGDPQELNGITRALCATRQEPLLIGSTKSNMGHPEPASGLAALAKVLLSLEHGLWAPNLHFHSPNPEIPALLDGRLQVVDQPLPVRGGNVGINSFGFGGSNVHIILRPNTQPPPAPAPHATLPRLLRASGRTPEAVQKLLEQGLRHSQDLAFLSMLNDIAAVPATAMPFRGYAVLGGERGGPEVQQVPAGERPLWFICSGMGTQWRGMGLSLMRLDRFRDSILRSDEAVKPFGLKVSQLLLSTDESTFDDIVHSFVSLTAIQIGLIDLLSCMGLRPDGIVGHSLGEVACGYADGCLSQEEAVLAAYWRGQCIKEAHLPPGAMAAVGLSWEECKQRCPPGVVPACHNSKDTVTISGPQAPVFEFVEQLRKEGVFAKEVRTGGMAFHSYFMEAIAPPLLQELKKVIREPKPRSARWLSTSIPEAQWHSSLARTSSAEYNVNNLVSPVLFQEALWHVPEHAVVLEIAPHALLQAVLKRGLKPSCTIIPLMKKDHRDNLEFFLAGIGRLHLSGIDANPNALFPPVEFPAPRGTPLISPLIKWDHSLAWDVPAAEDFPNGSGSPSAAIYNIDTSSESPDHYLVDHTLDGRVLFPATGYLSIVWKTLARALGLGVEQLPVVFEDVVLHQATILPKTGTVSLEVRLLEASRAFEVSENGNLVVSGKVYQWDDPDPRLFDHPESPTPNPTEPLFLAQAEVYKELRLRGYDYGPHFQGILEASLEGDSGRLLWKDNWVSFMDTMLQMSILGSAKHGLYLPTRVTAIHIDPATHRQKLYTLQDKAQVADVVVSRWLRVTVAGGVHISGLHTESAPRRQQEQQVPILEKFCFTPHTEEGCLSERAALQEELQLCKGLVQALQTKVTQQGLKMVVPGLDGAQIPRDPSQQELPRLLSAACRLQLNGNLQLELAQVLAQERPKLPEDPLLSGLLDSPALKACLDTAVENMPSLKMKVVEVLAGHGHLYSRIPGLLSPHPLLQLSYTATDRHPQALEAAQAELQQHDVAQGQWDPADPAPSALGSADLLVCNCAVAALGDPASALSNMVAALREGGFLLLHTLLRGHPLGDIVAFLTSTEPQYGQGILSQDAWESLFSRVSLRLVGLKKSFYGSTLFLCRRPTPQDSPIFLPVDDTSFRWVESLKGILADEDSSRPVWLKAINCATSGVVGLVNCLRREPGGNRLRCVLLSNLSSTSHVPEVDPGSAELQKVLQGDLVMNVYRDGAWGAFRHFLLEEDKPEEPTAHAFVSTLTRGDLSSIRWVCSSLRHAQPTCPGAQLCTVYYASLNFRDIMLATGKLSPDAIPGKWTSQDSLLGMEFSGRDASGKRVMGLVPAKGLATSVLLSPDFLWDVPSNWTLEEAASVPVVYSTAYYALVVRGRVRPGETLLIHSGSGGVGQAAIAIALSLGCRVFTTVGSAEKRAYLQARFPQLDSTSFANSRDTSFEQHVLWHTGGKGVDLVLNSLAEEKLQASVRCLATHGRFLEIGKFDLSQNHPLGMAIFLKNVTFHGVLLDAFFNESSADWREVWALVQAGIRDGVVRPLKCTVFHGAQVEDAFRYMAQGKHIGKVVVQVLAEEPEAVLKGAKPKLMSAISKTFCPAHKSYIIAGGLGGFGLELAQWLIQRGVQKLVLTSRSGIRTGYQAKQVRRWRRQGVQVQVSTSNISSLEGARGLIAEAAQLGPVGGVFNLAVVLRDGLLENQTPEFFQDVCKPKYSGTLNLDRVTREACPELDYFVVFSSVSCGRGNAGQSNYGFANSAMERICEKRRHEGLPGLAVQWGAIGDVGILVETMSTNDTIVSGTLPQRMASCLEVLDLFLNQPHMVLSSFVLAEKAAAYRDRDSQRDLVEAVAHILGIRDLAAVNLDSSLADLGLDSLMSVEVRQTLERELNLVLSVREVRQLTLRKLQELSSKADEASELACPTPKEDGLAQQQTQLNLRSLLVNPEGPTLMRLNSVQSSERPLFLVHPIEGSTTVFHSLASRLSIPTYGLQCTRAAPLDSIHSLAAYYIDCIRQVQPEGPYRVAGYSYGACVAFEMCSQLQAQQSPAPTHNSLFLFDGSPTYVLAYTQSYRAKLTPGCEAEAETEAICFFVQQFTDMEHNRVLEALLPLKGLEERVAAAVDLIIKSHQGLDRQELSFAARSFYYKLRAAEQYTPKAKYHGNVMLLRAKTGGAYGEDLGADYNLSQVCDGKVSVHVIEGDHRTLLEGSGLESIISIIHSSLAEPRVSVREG

Regarding `Cn1c(=O)c2c(ncn2C)n(C)c1=O`, the compound was classed as inactive in assay [1], in assay [2], in [3], in assay [4], in assay [5] and in assay [6]. The compound was called inactive in assay [7], in [9], in assay [10], in assay [11], in assay [12] and in assay [13]. For the same compound, the compound was classed as inactive in assay [14] and in assay [15]. In addition, the AC50 in [8] was 50 µM (active).

As for `Nc1cccc(N)c1`, the compound was called inactive in [1], in [2], in assay [3], in assay [4], in assay [5] and in assay [6]. For the same compound, the outcome in assay [7], in assay [9], in assay [10], in [11], in [12] and in assay [13] was inactive. The compound was classed as inactive in assay [14] and in assay [15]. Besides, the AC50 in assay [8] is 50 µM (active).

For the compound `O=P(OC(CCl)CCl)(OC(CCl)CCl)OC(CCl)CCl`, the AC50 in assay [1] was 0.232 µM (active); in [2], 50 µM (active); in assay [4], 90.8 µM (active); in assay [6], 50 µM (active); in [7] it was 63.8 µM (active); in assay [8] it was 13.1 µM (active). Further, the half-maximal activity concentration (AC50) in [11] is 0.21 µM (active). For the same compound, the result in assay [3], in assay [5], in assay [9], in assay [10], in [12] and in assay [14] was inactive. Further, the compound was classed as inactive in assay [15].

As to `O=C(OC[C@H]1O[C@@H](OC(=O)c2cc(O)c(O)c(OC(=O)c3cc(O)c(O)c(O)c3)c2)[C@H](OC(=O)c2cc(O)c(O)c(OC(=O)c3cc(O)c(O)c(O)c3)c2)[C@@H](OC(=O)c2cc(O)c(O)c(OC(=O)c3cc(O)c(O)c(O)c3)c2)[C@@H]1OC(=O)c1cc(O)c(O)c(OC(=O)c2cc(O)c(O)c(O)c2)c1)c1cc(O)c(O)c(OC(=O)c2cc(O)c(O)c(O)c2)c1`, the AC50 is 7.03 µM (active) in assay [1]; 15.2 µM (active) in assay [2]; 15.2 µM (active) in assay [6]; 9.23 µM (active) in assay [7]; 9.36 µM (active) in assay [8]; 3.26 µM (active) in assay [11]. Moreover, the AC50 in assay [15] is 9.66 µM (active). Also, the outcome in assay [3], in assay [4], in assay [5], in [9], in [10] and in assay [12] was inactive. Besides, the call in [13] and in assay [14] was inactive.

In general, AC50 refers to the midpoint of the concentration-response curve, whichever way the signal moves.
